Measured values taken from PubChem BioAssay (NCATS).
Inconclusive results are not listed. Activity calls are given as the source filed them. Calls come from the whole dose curve; as a rule, active = well fitted inhibition curve with a large enough effect; inconclusive = small, poorly fitted or top-dose-only effect; inactive = flat fitted curve, though single readings scatter.

What was measured:
[1] = qHTS profiling for inhibitors of Plasmodium falciparum proliferation (AID 504749);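 note: 0% = DMSO vehicle and full inhibition = artemisinin control; nearly all actives have a fitted effect of over 60% in size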; details: P. falciparum in erythrocytes, SYBR Green DNA, 72 h
How it was run: (§1)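 Parasite proliferation within erythrocytes, 72 h exposure. Endpoint: SYBR Green I fluorescence after overnight lysis at room temperature. Controls: 0.29 uM artemisinin, DMSO.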

3D7 = assay: as above; details: P. falciparum in erythrocytes, SYBR Green DNA, 72 h; series mostly up to 28.7 µM
How it was run: as §1

7G8 = assay: as above; details: P. falciparum in erythrocytes, SYBR Green DNA, 72 h; series mostly up to 28.7 µM
How it was run: as §1

AA1029 = assay: as above; details: P. falciparum in erythrocytes, SYBR Green DNA, 72 h; series mostly up to 28.7 µM
How it was run: as §1

AS120 = assay: as above; details: P. falciparum in erythrocytes, SYBR Green DNA, 72 h; series mostly up to 28.7 µM
How it was run: as §1

ATS189 = assay: as above; details: P. falciparum in erythrocytes, SYBR Green DNA, 72 h; series mostly up to 28.7 µM
How it was run: as §1

ATS95 = assay: as above; details: P. falciparum in erythrocytes, SYBR Green DNA, 72 h; series mostly up to 28.7 µM
How it was run: as §1

C2A = assay: as above; details: P. falciparum in erythrocytes, SYBR Green DNA, 72 h; series mostly up to 28.7 µM
How it was run: as §1

CP185 = assay: as above; details: P. falciparum in erythrocytes, SYBR Green DNA, 72 h; series mostly up to 28.7 µM
How it was run: as §1

CP191 = assay: as above; details: P. falciparum in erythrocytes, SYBR Green DNA, 72 h; series mostly up to 28.7 µM
How it was run: as §1

CP192 = assay: as above; details: P. falciparum in erythrocytes, SYBR Green DNA, 72 h; series mostly up to 28.7 µM
How it was run: as §1

CP194 = assay: as above; details: P. falciparum in erythrocytes, SYBR Green DNA, 72 h; series mostly up to 28.7 µM
How it was run: as §1

CP201 = assay: as above; details: P. falciparum in erythrocytes, SYBR Green DNA, 72 h; series mostly up to 28.7 µM
How it was run: as §1

CP203 = assay: as above; details: P. falciparum in erythrocytes, SYBR Green DNA, 72 h; series mostly up to 28.7 µM
How it was run: as §1

CP211 = assay: as above; details: P. falciparum in erythrocytes, SYBR Green DNA, 72 h; series mostly up to 28.7 µM
How it was run: as §1

CP215 = assay: as above; details: P. falciparum in erythrocytes, SYBR Green DNA, 72 h; series mostly up to 28.7 µM
How it was run: as §1

CP217 = assay: as above; details: P. falciparum in erythrocytes, SYBR Green DNA, 72 h; series mostly up to 28.7 µM
How it was run: as §1

CP237 = assay: as above; details: P. falciparum in erythrocytes, SYBR Green DNA, 72 h; series mostly up to 28.7 µM
How it was run: as §1

[2] = at 28.7 µM (top of the series), parasite line A
[3] = at 28.7 µM (top of the series), parasite line B
[4] = at 12.8 µM (top of the series), parasite line A
[5] = at 12.8 µM (top of the series), parasite line B

Cc1cccn2c(=O)c(-c3nnn[nH]3)cnc12
inactive: activity, negative = inhibition [1, 2] 7.08% | activity, negative = inhibition [1, 3] 2.69% | Potency (3D7) | Potency (7G8) | Potency (AA1029) | Potency (AS120) | Potency (ATS189) | Potency (ATS95) | Potency (C2A) | Potency (CP185) | Potency (CP191) | Potency (CP192) | Potency (CP194) | Potency (CP201) | Potency (CP203) | Potency (CP211) | Potency (CP215) | Potency (CP217) | Potency (CP237)

NCCc1ccn[nH]1
inactive: activity, negative = inhibition [1, 4] 6.26% | activity, negative = inhibition [1, 5] 12.5% | Potency (3D7) | Potency (7G8) | Potency (AA1029) | Potency (AS120) | Potency (ATS189) | Potency (ATS95) | Potency (C2A) | Potency (CP185) | Potency (CP191) | Potency (CP192) | Potency (CP194) | Potency (CP201) | Potency (CP203) | Potency (CP211) | Potency (CP215) | Potency (CP217) | Potency (CP237)

COC1=CC(=O)C[C@@H](C)[C@]12Oc1c(Cl)c(OC)cc(OC)c1C2=O
inactive: activity, negative = inhibition [1, 2] 4.87% | activity, negative = inhibition [1, 3] -1.47% | Potency (3D7) | Potency (7G8) | Potency (AA1029) | Potency (AS120) | Potency (ATS189) | Potency (ATS95) | Potency (C2A) | Potency (CP185) | Potency (CP191) | Potency (CP192) | Potency (CP194) | Potency (CP201) | Potency (CP203) | Potency (CP211) | Potency (CP215) | Potency (CP217) | Potency (CP237)

C[N+]1(CCCCC[N+]2(C)CCCC2)CCCC1
inactive: activity, negative = inhibition [1, 2] 2.83% | activity, negative = inhibition [1, 3] 3.44% | Potency (3D7) | Potency (7G8) | Potency (AA1029) | Potency (AS120) | Potency (ATS189) | Potency (ATS95) | Potency (C2A) | Potency (CP185) | Potency (CP191) | Potency (CP192) | Potency (CP194) | Potency (CP201) | Potency (CP203) | Potency (CP211) | Potency (CP215) | Potency (CP217) | Potency (CP237)

Cc1c(C(C)C)c(=O)n(-c2ccccc2)n1C
inactive: activity, negative = inhibition [1, 2] 5.32% | activity, negative = inhibition [1, 3] 0.527% | Potency (3D7) | Potency (7G8) | Potency (AA1029) | Potency (AS120) | Potency (ATS189) | Potency (ATS95) | Potency (C2A) | Potency (CP185) | Potency (CP191) | Potency (CP192) | Potency (CP194) | Potency (CP201) | Potency (CP203) | Potency (CP211) | Potency (CP215) | Potency (CP217) | Potency (CP237)

NC(CO)(CO)CO
inactive: activity, negative = inhibition [1, 2] 6.7% | activity, negative = inhibition [1, 3] -0.553% | Potency (3D7) | Potency (7G8) | Potency (AA1029) | Potency (AS120) | Potency (ATS189) | Potency (ATS95) | Potency (C2A) | Potency (CP185) | Potency (CP191) | Potency (CP192) | Potency (CP194) | Potency (CP201) | Potency (CP203) | Potency (CP211) | Potency (CP215) | Potency (CP217) | Potency (CP237)

CCCCCCc1ccc(O)cc1O
inactive: activity, negative = inhibition [1, 2] 6.34% | activity, negative = inhibition [1, 3] 12.1% | Potency (3D7) | Potency (7G8) | Potency (AA1029) | Potency (AS120) | Potency (ATS189) | Potency (ATS95) | Potency (C2A) | Potency (CP185) | Potency (CP191) | Potency (CP192) | Potency (CP194) | Potency (CP201) | Potency (CP203) | Potency (CP211) | Potency (CP215) | Potency (CP217) | Potency (CP237)

CN1C(CCl)Nc2cc(Cl)c(S(N)(=O)=O)cc2S1(=O)=O (stereo not drawn)
inactive: activity, negative = inhibition [1, 2] 6.24% | activity, negative = inhibition [1, 3] -11.6% | Potency (3D7) | Potency (7G8) | Potency (AA1029) | Potency (AS120) | Potency (ATS189) | Potency (ATS95) | Potency (C2A) | Potency (CP185) | Potency (CP191) | Potency (CP192) | Potency (CP194) | Potency (CP201) | Potency (CP203) | Potency (CP211) | Potency (CP215) | Potency (CP217) | Potency (CP237)

O=C(O)CCCCC(=O)O
inactive: activity, negative = inhibition [1, 2] -0.183% | activity, negative = inhibition [1, 3] 5.83% | Potency (3D7) | Potency (7G8) | Potency (AA1029) | Potency (AS120) | Potency (ATS189) | Potency (ATS95) | Potency (C2A) | Potency (CP185) | Potency (CP191) | Potency (CP192) | Potency (CP194) | Potency (CP201) | Potency (CP203) | Potency (CP211) | Potency (CP215) | Potency (CP217) | Potency (CP237)

COc1c2occc2c(OC)c2c(=O)cc(C)oc12
inactive: activity, negative = inhibition [1, 4] 5.55% | activity, negative = inhibition [1, 5] 4.52% | Potency (3D7) | Potency (7G8) | Potency (AA1029) | Potency (AS120) | Potency (ATS189) | Potency (ATS95) | Potency (C2A) | Potency (CP185) | Potency (CP191) | Potency (CP192) | Potency (CP194) | Potency (CP201) | Potency (CP203) | Potency (CP211) | Potency (CP215) | Potency (CP217) | Potency (CP237)

CCN(CC)C(=O)N1CCN(C)CC1
inactive: activity, negative = inhibition [1, 4] 5.24% | activity, negative = inhibition [1, 5] 18.6% | Potency (3D7) | Potency (7G8) | Potency (AA1029) | Potency (AS120) | Potency (ATS189) | Potency (ATS95) | Potency (C2A) | Potency (CP185) | Potency (CP191) | Potency (CP192) | Potency (CP194) | Potency (CP201) | Potency (CP203) | Potency (CP211) | Potency (CP215) | Potency (CP217) | Potency (CP237)

Nc1ccc(C(=O)Nc2ccccc2N)cc1
inactive: activity, negative = inhibition [1, 2] -0.627% | activity, negative = inhibition [1, 3] 14.4% | Potency (3D7) | Potency (7G8) | Potency (AA1029) | Potency (AS120) | Potency (ATS189) | Potency (ATS95) | Potency (C2A) | Potency (CP185) | Potency (CP191) | Potency (CP192) | Potency (CP194) | Potency (CP201) | Potency (CP203) | Potency (CP211) | Potency (CP215) | Potency (CP217) | Potency (CP237)
